# Data as given in PubChem BioAssay (EPA / NIEHS).
# Inconclusive results are not listed. Active and inactive are the calls of the source. How the source made its calls: active means hit-call score of the fitted dose curve at least 0.9, where 1 is the maximum; inconclusive means response in the unintended direction; inactive means score below 0.9.
# How the values were obtained:
# [1] = biological target: human Opioid Receptor Delta 1 (Opiate D1), OPRD1 (gene 4985) (UniProt P41143); experiment: NVS_GPCR_hOpiate_D1: NovaScreen (NVS) G Protein-Coupled Receptor Assay for human Opioid Receptor Delta 1 (Opiate D1) (AID 2283280)
# Summary of the method: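 Radioligand displacement on membranes from CHO cells expressing the receptor, read by filter scintillation counting 1 h after dosing. Duplicate single-point screen at 25 uM, then concentration series for actives; loss of signal versus DMSO.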
# [2] = biological target: human Thromboxane A2 Receptor (TXA2), TBXA2R (gene 6915) (UniProt P21731); experiment: NVS_GPCR_hTXA2: NovaScreen (NVS) G Protein-Coupled Receptor Assay for human Thromboxane A2 Receptor (TXA2) (AID 2283282);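 further: actives reduce bound radioligand signal relative to DMSO baseline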
# Summary of the method: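 Filter scintillation counting of bound radioligand, human platelet protein, 1 h exposure. Single-concentration duplicates (25 uM) first, concentration-response follow-up for actives. Binding loss scored against DMSO baseline.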
# [3] = biological target: human Neurokinin, NK2 Receptor, TACR2 (gene 6865) (UniProt P21452); experiment: NVS_GPCR_hNK2: NovaScreen (NVS) G Protein-Coupled Receptor Assay for human Neurokinin, NK2 Receptor (AID 2283278);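 further: actives reduce bound radioligand signal relative to DMSO baseline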
# Summary of the method: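 Test chemicals displace a radioligand from receptor prepared from CHO cells in a cell-free format, read after 4 hours by scintillation counting on filters. Screening starts at 25 uM in duplicate, and active chemicals then go to concentration series.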
# [4] = biological target: mouse Cholecystokinin, CCK1 Receptor (CCKA), Cckar (gene 12425) (UniProt O08786); experiment: NVS_GPCR_mCCKAPeripheral: NovaScreen (NVS) G Protein-Coupled Receptor Assay for mouse Cholecystokinin, CCK1 Receptor (CCKA) (AID 2283285)
# Summary of the method: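 Radioligand competitive displacement on mouse pancreatic membranes, 2 h incubation; filter-based scintillation counting, loss of signal versus DMSO. Single-concentration screen at 25 uM in duplicate, actives retested in concentration-response up to 50 uM.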
# [5] = tested on: 5-hydroxytryptamine receptor 2C (pig); experiment: NVS_GPCR_p5HT2C: NovaScreen (NVS) G Protein-Coupled Receptor Assay for pig Serotonin, 5-Hydroxytryptamine Receptor 2C (5HT2C) (AID 2283288)
# Summary of the method: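 Pig choroid plexus membranes; radioligand competitive binding, filter-based scintillation counting, read 1 h after dosing. Primary screen in duplicate at 25 uM; actives then run as concentration series; loss of signal versus DMSO baseline.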
# [6] = biological target: human Opioid Receptor Mu (Opiate Mu), OPRM1 (gene 4988) (UniProt P35372); experiment: NVS_GPCR_hOpiate_mu: NovaScreen (NVS) G Protein-Coupled Receptor Assay for human Opioid Receptor Mu (Opiate Mu) (AID 2283290);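 further: hits lower bound tracer signal versus DMSO meaning displacement of the ligand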
# Summary of the method: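 Here, radioligand binding to CHO-extracted receptor was measured after 2.5 h using filter-based scintillation detection. Initial single-concentration screening used 25 uM in duplicate with plate controls; confirmed actives went to concentration-response testing.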
# [7] = biological target: rat Serotonin, 5-Hydroxytryptamine Receptor (5HT), Non-Selective Binding, Htr1a (gene 24473) (UniProt P19327); experiment: NVS_GPCR_r5HT_NonSelective: NovaScreen (NVS) G Protein-Coupled Receptor Assay for rat Serotonin, 5-Hydroxytryptamine Receptor (5HT), Non-Selective Binding (AID 2283295)
# Summary of the method: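 Radioligand displacement on rat cortical membranes, 1 h incubation, filter-based scintillation counting. Primary duplicates at 25 uM, actives retested in concentration series; loss of signal fitted against DMSO as baseline.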
# [8] = biological target: rat Adrenergic, Alpha 1A Receptor (Adra1A), Adra1a (gene 29412) (UniProt P43140); experiment: NVS_GPCR_rAdra1A: NovaScreen (NVS) G Protein-Coupled Receptor Assay for rat Adrenergic, Alpha 1A Receptor (Adra1A) (AID 2283296)
# Summary of the method: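 Rat cortical membranes pretreated with chlorethyl clonidine; competitive radioligand displacement, 1 h. Filter-based scintillation counting. Primary screen in duplicate at 25 uM, actives followed in concentration series.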
# [9] = biological target: rat Adrenergic, Alpha 1, Non-selective Receptor (Adra1), Adra1a (gene 29412) (UniProt P43140); experiment: NVS_GPCR_rAdra1_NonSelective: NovaScreen (NVS) G Protein-Coupled Receptor Assay for rat Adrenergic, Alpha 1, Non-selective Receptor (Adra1) (AID 2283289)
# Summary of the method: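 Rat forebrain membranes; radioligand displacement read by filter-based scintillation counting 1 h after dosing. Primary screen in duplicate at 25 uM; hits (e.g. ≥30% inhibition) rerun as concentration–response to 50 uM max. Fitted versus DMSO.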
# [10] = biological target: human Neurotensin Receptor (NTS), NTSR1 (gene 4923) (UniProt P30989); experiment: NVS_GPCR_hNTS: NovaScreen (NVS) G Protein-Coupled Receptor Assay for human Neurotensin Receptor (NTS) (AID 2283279)
# Summary of the method: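 Radioligand displacement on human NTSR1 protein from CHO cells, cell-free, 1 h, filter-based scintillation counting. Primary screen at 25 uM in duplicate; hits rerun in concentration-response up to 50 uM.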
# [11] = biological target: rat Serotonin, 5-Hydroxytryptamine Receptor 1 (5HT1), Non-Selective Binding, Htr1a (gene 24473) (UniProt P19327); experiment: NVS_GPCR_r5HT1_NonSelective: NovaScreen (NVS) G Protein-Coupled Receptor Assay for rat Serotonin, 5-Hydroxytryptamine Receptor 1 (5HT1), Non-Selective Binding (AID 2283286)
# Summary of the method: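 Rat cortical membranes, radioligand displacement, 1 h incubation, read by filter scintillation. Primary screen in duplicate at 25 uM. Hits (e.g. ≥30% inhibition) went to concentration-response up to 50 uM, fitted as loss of binding versus DMSO.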
# [12] = tested on: rat Adrenergic, Alpha 1B Receptor (Adra1B), gene 24173; experiment: NVS_GPCR_rAdra1B: NovaScreen (NVS) G Protein-Coupled Receptor Assay for rat Adrenergic, Alpha 1B Receptor (Adra1B) (AID 2283297)
# Summary of the method: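 Rat liver membranes, radioligand displacement with filter-based scintillation detection, 1 h incubation. Primary screen in duplicate at 25 uM; actives retested in concentration series; activity relative to DMSO.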
# [13] = biological target: rat Adrenergic Receptor, Beta (Adrb), Non-selective Binding, Adrb1 (gene 24925) (UniProt P18090); experiment: NVS_GPCR_rAdrb_NonSelective: NovaScreen (NVS) G Protein-Coupled Receptor Assay for rat Adrenergic Receptor, Beta (Adrb), Non-selective Binding (AID 2283298)
# Summary of the method: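 Non-selective beta-adrenergic radioligand binding in rat cortical membranes, 1 h incubation, filter-based scintillation read-out. Primary screen 25 uM in duplicate; hits retested in concentration-response up to 50 uM, DMSO baseline.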
# Chain of human Neurokinin, NK2 Receptor, TACR2 (gene 6865) (P21452 whole entry, looked up): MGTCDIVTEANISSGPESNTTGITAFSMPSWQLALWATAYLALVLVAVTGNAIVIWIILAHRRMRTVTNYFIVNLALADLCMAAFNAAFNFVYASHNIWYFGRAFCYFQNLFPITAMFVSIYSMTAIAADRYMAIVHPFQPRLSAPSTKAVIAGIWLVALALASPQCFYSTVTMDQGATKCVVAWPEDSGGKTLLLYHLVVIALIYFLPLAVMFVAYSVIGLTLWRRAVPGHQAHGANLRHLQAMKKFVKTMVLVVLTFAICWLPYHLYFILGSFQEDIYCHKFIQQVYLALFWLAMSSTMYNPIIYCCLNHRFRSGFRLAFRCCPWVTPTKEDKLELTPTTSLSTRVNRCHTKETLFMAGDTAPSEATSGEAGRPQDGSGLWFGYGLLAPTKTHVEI
# Chain of human Opioid Receptor Delta 1 (Opiate D1), OPRD1 (gene 4985) (P41143 whole entry, looked up): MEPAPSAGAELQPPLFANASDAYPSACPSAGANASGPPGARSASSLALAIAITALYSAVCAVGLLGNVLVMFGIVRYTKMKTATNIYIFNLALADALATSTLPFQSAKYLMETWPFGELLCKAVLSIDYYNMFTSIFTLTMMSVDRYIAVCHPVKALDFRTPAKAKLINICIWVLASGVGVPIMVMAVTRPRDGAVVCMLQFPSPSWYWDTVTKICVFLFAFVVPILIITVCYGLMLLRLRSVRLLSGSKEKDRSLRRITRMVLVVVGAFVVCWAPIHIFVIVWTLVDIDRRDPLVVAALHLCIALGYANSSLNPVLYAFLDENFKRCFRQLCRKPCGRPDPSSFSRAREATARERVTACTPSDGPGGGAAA
# Chain of rat Serotonin, 5-Hydroxytryptamine Receptor (5HT), Non-Selective Binding, Htr1a (gene 24473) (P19327 whole entry, looked up): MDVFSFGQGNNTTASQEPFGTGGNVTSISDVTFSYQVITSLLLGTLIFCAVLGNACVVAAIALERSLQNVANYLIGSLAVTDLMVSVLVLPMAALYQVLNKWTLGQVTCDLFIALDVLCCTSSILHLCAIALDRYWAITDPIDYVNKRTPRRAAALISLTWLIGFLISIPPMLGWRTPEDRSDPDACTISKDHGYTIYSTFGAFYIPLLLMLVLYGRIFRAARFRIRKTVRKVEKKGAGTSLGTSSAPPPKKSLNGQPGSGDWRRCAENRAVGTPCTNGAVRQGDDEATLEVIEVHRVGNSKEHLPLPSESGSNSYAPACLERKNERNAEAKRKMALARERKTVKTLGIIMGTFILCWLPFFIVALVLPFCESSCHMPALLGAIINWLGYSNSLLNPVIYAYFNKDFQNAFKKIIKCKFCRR
# Chain of rat Adrenergic, Alpha 1, Non-selective Receptor (Adra1), Adra1a (gene 29412) (P43140 whole entry, looked up): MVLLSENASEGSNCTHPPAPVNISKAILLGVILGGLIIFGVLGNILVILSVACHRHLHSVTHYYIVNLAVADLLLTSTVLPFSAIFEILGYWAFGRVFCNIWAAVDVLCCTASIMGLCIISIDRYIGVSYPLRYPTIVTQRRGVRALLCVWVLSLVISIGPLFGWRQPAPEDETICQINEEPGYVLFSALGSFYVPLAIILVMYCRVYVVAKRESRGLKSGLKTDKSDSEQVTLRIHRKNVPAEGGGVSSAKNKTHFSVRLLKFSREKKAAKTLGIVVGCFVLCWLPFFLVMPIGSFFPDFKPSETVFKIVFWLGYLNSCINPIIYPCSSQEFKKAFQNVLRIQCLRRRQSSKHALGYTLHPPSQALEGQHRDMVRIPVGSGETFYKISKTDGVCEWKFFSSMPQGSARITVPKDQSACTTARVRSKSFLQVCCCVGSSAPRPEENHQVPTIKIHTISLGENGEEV
# Chain of rat Adrenergic, Alpha 1A Receptor (Adra1A), Adra1a (gene 29412) (P43140 whole entry, looked up): as above
# Chain of human Opioid Receptor Mu (Opiate Mu), OPRM1 (gene 4988) (P35372 whole entry, looked up): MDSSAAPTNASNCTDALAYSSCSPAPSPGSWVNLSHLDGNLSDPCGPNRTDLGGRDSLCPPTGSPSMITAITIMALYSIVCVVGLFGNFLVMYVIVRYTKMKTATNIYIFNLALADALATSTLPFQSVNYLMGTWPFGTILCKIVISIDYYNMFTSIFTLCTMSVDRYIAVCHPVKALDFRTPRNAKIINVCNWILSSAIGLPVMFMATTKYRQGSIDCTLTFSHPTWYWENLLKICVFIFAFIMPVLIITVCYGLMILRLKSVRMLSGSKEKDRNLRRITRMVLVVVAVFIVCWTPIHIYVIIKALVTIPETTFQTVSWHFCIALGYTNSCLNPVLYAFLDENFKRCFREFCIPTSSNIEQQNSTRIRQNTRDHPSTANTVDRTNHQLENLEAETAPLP
# Chain of human Neurotensin Receptor (NTS), NTSR1 (gene 4923) (P30989 whole entry, looked up): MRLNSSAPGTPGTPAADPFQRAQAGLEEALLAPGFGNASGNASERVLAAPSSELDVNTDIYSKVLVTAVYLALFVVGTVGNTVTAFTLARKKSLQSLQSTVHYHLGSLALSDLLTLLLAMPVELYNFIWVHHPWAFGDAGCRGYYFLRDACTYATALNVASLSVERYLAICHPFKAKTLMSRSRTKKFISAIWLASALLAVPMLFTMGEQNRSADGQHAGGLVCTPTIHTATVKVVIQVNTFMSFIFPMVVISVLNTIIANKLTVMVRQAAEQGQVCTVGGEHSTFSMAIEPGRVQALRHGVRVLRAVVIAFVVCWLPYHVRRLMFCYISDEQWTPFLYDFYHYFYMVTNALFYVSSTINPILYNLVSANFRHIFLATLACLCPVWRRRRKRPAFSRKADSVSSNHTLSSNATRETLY
# Chain of mouse Cholecystokinin, CCK1 Receptor (CCKA), Cckar (gene 12425) (O08786 whole entry, looked up): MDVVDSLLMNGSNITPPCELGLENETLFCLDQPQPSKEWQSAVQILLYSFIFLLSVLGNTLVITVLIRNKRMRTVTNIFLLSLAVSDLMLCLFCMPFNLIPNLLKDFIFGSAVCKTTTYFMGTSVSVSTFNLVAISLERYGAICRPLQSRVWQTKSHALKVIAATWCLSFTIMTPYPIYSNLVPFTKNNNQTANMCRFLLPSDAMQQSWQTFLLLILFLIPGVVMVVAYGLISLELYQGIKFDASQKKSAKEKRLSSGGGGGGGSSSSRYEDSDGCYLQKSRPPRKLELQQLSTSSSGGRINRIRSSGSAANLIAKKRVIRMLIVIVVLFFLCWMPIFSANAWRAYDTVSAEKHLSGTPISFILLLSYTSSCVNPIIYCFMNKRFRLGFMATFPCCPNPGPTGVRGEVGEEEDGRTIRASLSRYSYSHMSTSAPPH
# Chain of human Thromboxane A2 Receptor (TXA2), TBXA2R (gene 6915) (P21731 whole entry, looked up): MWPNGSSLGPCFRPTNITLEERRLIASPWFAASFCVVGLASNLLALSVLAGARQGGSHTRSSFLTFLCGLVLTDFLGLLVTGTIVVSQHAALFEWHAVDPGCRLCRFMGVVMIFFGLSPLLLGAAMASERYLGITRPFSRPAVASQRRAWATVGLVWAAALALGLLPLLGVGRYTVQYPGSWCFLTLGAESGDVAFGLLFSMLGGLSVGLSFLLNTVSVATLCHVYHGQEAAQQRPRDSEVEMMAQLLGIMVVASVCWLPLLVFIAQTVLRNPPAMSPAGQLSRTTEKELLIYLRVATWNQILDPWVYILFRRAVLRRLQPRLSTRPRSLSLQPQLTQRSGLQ
# Chain of rat Serotonin, 5-Hydroxytryptamine Receptor 1 (5HT1), Non-Selective Binding, Htr1a (gene 24473) (P19327 whole entry, looked up): as the sequence (P19327 whole entry, looked up) above
# Chain of rat Adrenergic Receptor, Beta (Adrb), Non-selective Binding, Adrb1 (gene 24925) (P18090 whole entry, looked up): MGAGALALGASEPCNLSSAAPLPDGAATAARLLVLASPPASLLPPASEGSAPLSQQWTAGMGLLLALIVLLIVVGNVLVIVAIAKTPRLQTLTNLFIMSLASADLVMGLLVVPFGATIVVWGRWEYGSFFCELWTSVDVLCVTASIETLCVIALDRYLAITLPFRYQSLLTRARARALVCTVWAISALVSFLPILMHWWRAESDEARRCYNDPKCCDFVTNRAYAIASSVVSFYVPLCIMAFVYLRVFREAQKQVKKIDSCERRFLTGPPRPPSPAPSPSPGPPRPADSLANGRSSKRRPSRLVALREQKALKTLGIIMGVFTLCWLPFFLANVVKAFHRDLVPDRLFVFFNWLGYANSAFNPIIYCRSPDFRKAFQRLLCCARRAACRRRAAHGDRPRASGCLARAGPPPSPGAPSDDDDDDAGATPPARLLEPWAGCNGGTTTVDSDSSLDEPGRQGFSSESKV
smiles,measurement,setting,value
OCC(O)CO,outcome,[1],inactive
O=C1OC(c2ccc(O)cc2)(c2ccc(O)cc2)c2ccccc21,AC50,[1],6.64 µM (active)
same,AC50,[2],454 nM (active)
CN(C)C(=O)NC1(c2ccccc2)CCN(CC[C@@]2(c3ccc(F)c(F)c3)CN(C(=O)c3ccccc3)CCO2)CC1,AC50,[3],0.00564 µM (active)
same,AC50,[4],12.8 µM (active)
same,AC50,[5],16.7 µM (active)
same,AC50,[6],14.9 µM (active)
same,AC50,[7],5.72 µM (active)
same,AC50,[8],8.08 µM (active)
S=c1[nH]c2ccccc2s1,outcome,[3],inactive
same,outcome,[5],inactive
same,outcome,[6],inactive
CN(C)C(=O)NC1(c2ccccc2)CCN(CCC[C@]2(c3ccc(Cl)c(Cl)c3)CCCN(C(=O)c3ccccc3)C2)CC1,AC50,[3],0.164 µM (active)
same,outcome,[1],inactive
same,AC50,[5],2.57 µM (active)
same,AC50,[9],6.25 µM (active)
same,AC50,[6],3.14 µM (active)
same,outcome,[7],inactive
same,outcome,[8],inactive
O=C(N[C@@H](c1ccccc1)[C@@H]1CCCCN1)c1cccc(C(F)(F)F)c1Cl,AC50,[3],17.8 µM (active)
same,outcome,[9],inactive
same,AC50,[6],10.8 µM (active)
same,AC50,[7],2.1 µM (active)
same,AC50,[8],16.7 µM (active)
CN(C)CCCN1c2ccccc2Sc2ccc(Cl)cc21,AC50,[3],25 µM (active)
same,AC50,[10],14.5 µM (active)
same,AC50,[4],21.8 µM (active)
same,AC50,[11],8.89 µM (active)
same,AC50,[6],10.3 µM (active)
same,AC50,[7],0.331 µM (active)
same,AC50,[12],10.8 nM (active)
COc1ccc(OC(F)(F)F)cc1CN[C@H]1CCCN[C@H]1c1ccccc1,AC50,[3],13.5 µM (active)
same,AC50,[6],7.3 µM (active)
same,AC50,[7],12.1 µM (active)
same,AC50,[8],25 µM (active)
same,AC50,[12],14800 nM (active)
CCCCOC(=O)CCCCC(=O)OCCCC,outcome,[10],inactive
CSc1ccc(Oc2ccc(S(N)(=O)=O)cc2CN(C)C)cc1C,AC50,[3],6.33 µM (active)
same,AC50,[1],15 µM (active)
same,AC50,[5],19.2 µM (active)
same,AC50,[9],1.08 µM (active)
same,AC50,[6],8.3 µM (active)
same,AC50,[7],13.5 µM (active)
same,AC50,[8],6.58 µM (active)
same,AC50,[12],875 nM (active)
same,AC50,[13],25 µM (active)
